Mcl1 Bid PPI = Mcl-1/Bid binding inhibitors, primary screen, biochemical, TR-FRET, 1536-well; Induced myeloid leukemia cell differentiation protein Mcl-1 (Homo sapiens), Q07820; 220,000 tested, 0.97% active; inhibition, % at 21.7 µM; TR-FRET Mcl-1/Bid-Dy647 peptide binding;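 active = compounds that cut the binding signal by more than half at the single screening dose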;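 note: His-tagged Mcl-1 with europium anti-His antibody binding Bid BH3 peptide; 0% = Mcl-1 plus peptide wells and 100% = peptide-only wells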
Bcl-xL primary = inhibitors of human Bcl-xL, primary screen, biochemical, fluorescence polarization, HTS | Bcl-2-like protein 1 (Homo sapiens), Q07817 | GST-Bcl-xL / FITC-Bim BH3 peptide fluorescence polarization | inhibition, % at 10.9 µM | 320,000 tested, 0.7% active | AID 2129, 2009;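 active = inhibition above the mean of all tested compounds plus 3 SD, cutoff set per campaign, cut at about 30% in these data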;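 note: 0% = DMSO wells and 100% = unlabeled Bim-BH3 peptide competitor; inhibitors lower millipolarization by displacing the labeled peptide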
MCL1 BIM primary = inhibitors of MCL1 binding to BIM-BH3, primary screen, biochemical, fluorescence polarization; Induced myeloid leukemia cell differentiation protein Mcl-1 (Homo sapiens), Q07820; GST-MCL1 / FITC-Bim-BH3 fluorescence polarization; inhibition, % at 10.9 µM; 320,000 tested, 0.68% active;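 active = inhibition above the mean inhibition of all tested compounds plus 3 SD, set per campaign, cut at about 40% in these data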;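 note: 0% = DMSO wells and 100% = unlabeled Bim-BH3 peptide control; higher means more loss of mP so more displacement of Bim peptide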
GLD-1 RNA inh = GLD-1/TGE RNA complex disruptors, primary screen, biochemical, fluorescence polarization; purified GLD-1 + fluorescein TGE RNA; inhibition, % at 5.96 µM; 320,000 tested, 0.44% active; AID 2280, 2010;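 active = percent inhibition above a per-plate cutoff, the plate mean of test compounds plus 3 SD, cut at about 30% in these data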;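 note: 0% = DMSO wells with GLD-1 and probe and 100% = wells lacking GLD-1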
Target sequence (Q17339 whole entry, looked up): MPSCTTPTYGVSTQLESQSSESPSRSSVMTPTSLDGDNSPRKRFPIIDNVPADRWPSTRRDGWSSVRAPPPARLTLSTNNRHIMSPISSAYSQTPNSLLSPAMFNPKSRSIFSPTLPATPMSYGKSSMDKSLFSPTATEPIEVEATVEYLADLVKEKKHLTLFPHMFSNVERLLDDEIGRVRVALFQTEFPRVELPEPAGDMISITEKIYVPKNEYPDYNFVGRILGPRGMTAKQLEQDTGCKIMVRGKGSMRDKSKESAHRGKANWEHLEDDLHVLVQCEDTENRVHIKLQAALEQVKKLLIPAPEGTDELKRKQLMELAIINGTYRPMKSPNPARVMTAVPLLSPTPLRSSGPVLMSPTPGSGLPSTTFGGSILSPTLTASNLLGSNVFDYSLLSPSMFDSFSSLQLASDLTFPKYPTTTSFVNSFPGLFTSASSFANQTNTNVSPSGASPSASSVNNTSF
Mcl1-Noxa inh = Mcl-1/Noxa binding inhibitors, primary screen, biochemical, TR-FRET, 1536-well. Induced myeloid leukemia cell differentiation protein Mcl-1 (Homo sapiens), Q07820. TR-FRET Mcl-1/Noxa peptide binding, 2 h. inhibition, % at 21.7 µM. 220,000 tested, 1.5% active;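 active = compounds that cut the protein-peptide binding signal by more than 50% relative to plate controls in a single-dose test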;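 note: His-tagged Mcl-1 with rhodamine Noxa BH3 peptide and terbium anti-His antibody; 0% = Mcl-1 plus Noxa peptide wells and 100% = peptide-only wells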
Mcl-1 Bim block = inhibitors of Bim peptide binding to Mcl-1, primary screen, biochemical, bead-based flow cytometry, multiplex | Induced myeloid leukemia cell differentiation protein Mcl-1 (Homo sapiens), Q07820 | Bim peptide-Mcl-1 binding | inhibition, % at 10 µM | 190,000 tested, 0.1% active | AID 1009, 2008; in the data active = inhibition above about 40%;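 note: 0% = no compound tracer wells and 100% = peptide blocker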
The depositor's hits bear a star; . = not tested or not shown; ! = not active in a repeat. Shown are actives, neighbours in structure and some others; about 2.3% of the full set was active somewhere.

SMILES | Mcl1 Bid PPI | Bcl-xL primary | MCL1 BIM primary | GLD-1 RNA inh | Mcl1-Noxa inh | Mcl-1 Bim block
CCC(CCC(=O)Nc1nncs1)C(=O)O (stereo unspecified) | 0 | . | . | . | -5 | 9
COc1ccc(Cc2nc(-c3ccc(Br)cc3)no2)cc1 | -6 | 0 | -5 | 1 | 58* | 1
COc1cccc(/C=c2/s/c(=C(\C#N)C(=O)N3CCOCC3)n(-c3ccccc3)c2=O)c1 | 53* | 4 | 9 | 2 | 43 | 3
O=S(=O)(c1ccc(N2CCOCC2)c(Cl)c1)N1CCOCC1 | . | 6 | 5 | -1 | . | .
COc1cccc(C(=O)N2CCN(Cc3ccccc3C(F)(F)F)CC2)c1 | 62* | 3 | 5 | 7 | 30 | -1
CCOC(=O)c1sc(Nc2nc3cc4c(cc3s2)OCO4)cc1C | 29 | -3 | 0 | 3 | 65* | .
Cn1cc(C(=O)N/N=C/c2ccc([N+](=O)[O-])cc2)c2ccccc21 | 38 | -7 | 0 | -2 | 75* | .
CCCNC(C)C(=O)Nc1ccccc1C (stereo unspecified) | -3 | -2 | 7 | -2 | -26 | -1
CCOc1cc(CNc2ccc3[nH]c(=O)[nH]c3c2)ccc1OCC(=O)NC(C)(C)C | -11 | 25 | 22 | 6 | 44 | 3
N=C1/C(=C/c2ccc(OC(=O)c3ccco3)cc2)C(=O)N=C2SC=CN12 | 10 | 0 | -5 | -1 | 46 | -4
O=C(CN(C(=O)CNC(=O)c1ccco1)c1ccc2c(c1)OCO2)NC1CCCCC1 | 83* | -1 | -4 | 1 | 16 | 1
COc1ccc(-c2nnc3cccc(Cl)n23)c(OC)c1 | . | -4 | -5 | 10 | . | .
COc1ccc2c(c1)c1ncn(CCN3CCCC3)c(=O)c1n2C | -13 | 3 | 5 | 1 | 5 | 7
Cc1cc(C)n(Cc2cccc(F)c2)c(=O)c1C#N | 96* | 0 | 3 | 3 | 13 | -9
O=C(CSc1nnc(Nc2ccccc2)s1)NCc1ccco1 | -37 | 4 | 6 | -2 | 2 | 0
CCS(=O)(=O)N1CCN(C(C)CCc2ccccc2)CC1 (stereo unspecified) | 77* | 6 | 4 | 5 | 91* | 1
Cc1cccn2c(=O)c3cc(C#N)c(=NC(=O)c4ccco4)n(Cc4ccco4)c3nc12 | -20 | 14 | 15 | 4 | 40 | .
Cc1cc2c(C)c(C)c(=O)[nH]c2cc1N | -20 | 5 | 5 | -16 | 55* | -4
Cc1cc(SCC(=O)N/N=C/c2ccc(O)c(O)c2)c(C)cc1Br | 23 | 3 | 29 | 11 | 61* | 1
COc1cccc(CNS(=O)(=O)c2ccc3c(c2)N(C)CCO3)c1 | . | 5 | 3 | 2 | . | .
COc1ccccc1N1CCN(C(=O)CN(CCc2ccccc2)S(C)(=O)=O)CC1 | -21 | 3 | 3 | 1 | -2 | 1
Cc1ccc(-n2c(O)c(C=Nc3ccccc3-c3n[nH]c(=S)[nH]c3=O)c3ccccc3c2=O)c(C)c1 | -66 | 20 | 23 | -5 | 63* | -4
CCN=c1scc(-c2ccco2)n1/N=C/c1ccc(O)cc1 | -16 | 2 | -3 | -3 | 9 | 3
Cc1cccc(Cn2c(N3CCN(C)CC3)nc3c2c(=O)[nH]c(=O)n3C)c1 | . | 0 | 1 | 7 | . | .
Cc1cccc2c(N=O)c(O)[nH]c12 | -50 | 9 | 2 | -6 | 55* | .
O=C(O)CCc1ccc(-c2ccc(Cl)cc2)o1 | 95* | 7 | 6 | 8 | 18 | -2
O=C(CN1CCN(C(c2ccccc2)c2ccccc2)CC1)N1CCN(c2ccccc2)CC1 | -70 | -2 | 3 | -2 | 23 | .
N#CC(C(=O)Nc1cccc(Cl)c1)=C1Nc2ccccc2N1 | -20 | 4 | 6 | 4 | 27 | 0
O=C(N/N=C1\C(=O)c2cccc3cccc1c23)c1ccc(O)cc1 | -24 | 8 | 3 | 6 | 54* | 1
CCCCN(C(=O)c1cc2ccccc2o1)c1c(N)n(CC(C)C)c(=O)[nH]c1=O | 15 | 2 | -1 | 6 | 20 | 0

Screening data from PubChem BioAssay.
